From PubChem BioAssay
Where “and” joins values, the source holds several entries; their conditions need not be identical. Equal values may be shown once. Calls of active or inactive are those of the source.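 How the source made its calls, unless noted: active means compounds whose cell count with miR-34 switched on is under 0.7 times the count with it off; inactive means the rest.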

How the values were obtained:
[1] = sensitizers of A549 cells to miR-34 induction, primary screen, imaging, A549 dox-inducible miR-34, nuclei and caspase counts (AID 1347080); conditions: A549 miR-34 inducible, Hoechst nuclei count, 48 h; further: test concentration not given here
[2] = survival rescue of mitochondrial mutant cells in low glucose, primary screen, MELAS cybrids, Rieske KO mouse fibroblasts, CellTiter-Glo (AID 1508586;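 active means mean z-score across replicates of 1.96 or higher in either the MELAS or the Rieske mutant cell line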;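 further: test concentration not given here; z relative to plate mean and SD of compound and empty wells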)
[3] = viability rescue of complex I mutant cybrids, primary screen, cell-based, galactose medium, ATP luminescence (AID 1645843;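 active means z-score of at least 1.8 in each of two replicates, scored against plate mean and spread of sample wells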;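 further: positive z means more ATP and so rescue of galactose-driven cybrid death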); conditions: complex I mutant cybrid cells, 72 h, stronger effect = higher value
[4] = stronger effect = lower value, cell number ratio, induced over uninduced
[5] = measured here: relative caspase fold change +Dox/-Dox
[6] = measured here: total cells with miR-34 induction, stronger effect = lower value
[7] = measured here: total cells without miR-34 induction
[8] = MELAS cybrid survival, CellTiter-Glo 48 h, stronger effect = higher value
[9] = Rieske KO mouse fibroblast survival, CellTiter-Glo 72 h

Compound | fold change [1, 4] | fold change [1, 5] | cell count [1, 6] | cell count [1, 7] | z-score [2, 8] | z-score [2, 9] | z-score [3]
COC(=O)CN1CCN(C(=O)Nc2n[nH]c(-c3ccco3)n2)CC1=O | 0.915 (inactive) | 1.4 | 9430 | 10300 | 0.382 (inactive) | 0.531 | 1.98 (inactive)
CCn1cc(CNC(=O)Nc2nnc(C(C)(C)C)s2)cn1 | 0.886 (inactive) | 2.1 | 8600 | 9710 | 0.641 (inactive) | -0.73 | -0.6 (inactive)
COC1C=CO[C@@]2(C)Oc3c(C)c(O)c4c(O)c(c(C=NN5CCN(C6CCCC6)CC5)c(O)c4c3C2=O)NC(=O)C(C)=CC=CC(C)C(O)C(C)C(O)C(C)C(OC(C)=O)C1C (stereo not given in full) | 1.26 (inactive) and 0.937 (inactive) | 1.41 and 0.74 | 6670 and 7260 | 5310 and 7750 | -0.432 (inactive) | -0.0629 | 0.32 (inactive)
O=C1CN(c2ncnc3nc[nH]c23)CCN1CCc1ccccc1 | 0.93 (inactive) | 1.88 | 8450 | 9080 | -0.834 (inactive) | -0.816 | -0.58 (inactive)
CC(C)n1cc(-c2cc(C(=O)N(C)Cc3cccnc3)c3ccc(F)cc3n2)cn1 | 0.916 (inactive) | 1.28 | 9850 | 10700 | -0.603 (inactive) | 1.43 | -0.355 (inactive)
O=C(O)C=Cc1ccccc1O | 0.911 (inactive) | 0.83 | 8740 | 9590 | 0.0698 (inactive) | 0.0548 | 0.245 (inactive)
Cc1cccc(-n2cnc3cc(N)ccc32)c1 | 0.889 (inactive) | 1.07 | 8160 | 9170 | 1.59 (inactive) | 0.221 | 0.94 (inactive)
CC(=O)NC(CCCN=C(N)N)C(=O)O (stereo not given) | 0.897 (inactive) | 0.717 | 8640 | 9630 | -1.33 (inactive) | -0.192 | 0.785 (inactive)
CC(C)(CCl)C(=O)Nc1ccc(C(F)(F)F)cc1 | 0.859 (inactive) | 1.51 | 8340 | 9720 | 0.804 (inactive) | 0.128 | 0.14 (inactive)
NCc1ccc(-c2cccs2)cc1 | 0.89 (inactive) | 0.746 | 8580 | 9650 | -0.349 (inactive) | -0.59 | 0.51 (inactive)
CCc1ccc(-c2nn(CC(=O)Nc3cnn(C)n3)c3ccccc23)cc1 | 0.895 (inactive) | 1.48 | 6460 | 7220 | -0.0449 (inactive) | -0.314 | 1.09 (inactive)
Cc1nn(C)cc1-c1ccnc(N2CCCN(c3ccc(F)cc3)CC2)n1 | 0.74 (inactive) | 1.79 | 3170 | 4290 | -0.739 | 2.39 | 0.77 (inactive)
O=C(NCC(c1ccccc1)c1ccccc1)Nc1nncs1 | 0.844 (inactive) | 1.57 | 7570 | 8970 | -0.117 | 3.64 | 1.59 (inactive)
O=C(Nc1cc(Br)c(O)c(Br)c1)c1ccccc1 | 0.856 (inactive) | 0.708 | 7950 | 9290 | 0.106 (inactive) | -0.271 | 0.2 (inactive)
Cc1nn(C)cc1-c1ccnc(NCc2nc(Cc3ccccc3)no2)n1 | 0.883 (inactive) | 1.22 | 8680 | 9840 | -0.288 (inactive) | -0.167 | -0.52 (inactive)
COc1ccc2c(c1)CCN(C(=O)Nc1n[nH]c(-c3ccccc3F)n1)C2 | 0.904 (inactive) | 0.695 | 7710 | 8530 | -0.521 | 3.73 | 0.16 (inactive)
O=C(COc1ccc(Cl)cc1)Nc1ccccc1C(=O)O | 0.906 (inactive) | 0.574 | 8240 | 9090 | -0.363 (inactive) | -0.206 | 0.885 (inactive)
CCn1ncc(NC(=O)Cn2nc(C)c(-c3cccc(C(C)=O)c3)c2C)n1 | 0.83 (inactive) | 2.28 | 2420 | 2910 | -0.514 (inactive) | -0.567 | -0.465 (inactive)
Cc1nc(NC(=O)NCC2COc3ccccc3O2)nn1C(C)C (stereo not given) | 0.958 (inactive) | 1.49 | 8560 | 8940 | -0.362 (inactive) | 0.824 | 2.15 (active)
O=C(O)CCCCCNC(=O)NC1CCCCC1 | 0.882 (inactive) | 0.38 | 9190 | 10400 | -0.568 (inactive) | 0.057 | 0.68 (inactive)
NC(N)=NC(N)=Nc1cc(C(F)(F)F)ccc1Cl | 0.901 (inactive) | 0.694 | 7310 | 8110 | 0.898 (inactive) | -0.189 | -1.95 (inactive)
O=c1cc(-c2cccnc2)nc(-c2ccc(CN3CCCC(CO)C3)cc2)[nH]1 (stereo not given) | 0.899 (inactive) | 2.12 | 7730 | 8590 | -0.0299 (inactive) | -0.608 | -0.56 (inactive)
COc1ccc(C(=O)O)cc1 | 0.947 (inactive) | 0.667 | 9110 | 9620 | -0.37 (inactive) | -0.0461 | -0.635 (inactive)

Compound | fold change [1, 4] | fold change [1, 5] | cell count [1, 6] | cell count [1, 7] | z-score [2, 8] | z-score [2, 9] | z-score [3]
O=C(O)C(C(=O)O)c1ccccc1 | 0.911 (inactive) | 0.169 | 8920 | 9780 | 0.44 (inactive) | -0.084 | 0.49 (inactive)
CC(NC(CCc1ccccc1)C(=O)O)C(=O)N1CCCC1C(=O)O (stereo not given) | 0.974 (inactive) and 0.933 (inactive) | 2.22 and 0.554 | 9670 and 8080 | 9920 and 8660 | 0.277 (inactive) | 0.0621 | 0.69 (inactive)
O=C1CN(c2ncnc3nc[nH]c23)CCN1Cc1cccc(F)c1 | 0.802 (inactive) | 2.49 | 7800 | 9720 | -0.258 (inactive) | -0.742 | -0.53 (inactive)
COc1ccc(CN2CCN(c3cc(C)nc(N)n3)CC2=O)cc1 | 0.879 (inactive) | 1.5 | 8130 | 9240 | 0.162 (inactive) | 0.559 | -0.615 (inactive)
NCC(=O)Nc1ccc(OCc2ccccc2)cc1 | 0.851 (inactive) | 0.248 | 8020 | 9430 | 1.42 (inactive) | -0.396 | -1.35 (inactive)
O=C(Nc1n[nH]c(-c2ccco2)n1)N1CCc2ccccc2C1 | 0.896 (inactive) | 0.879 | 7540 | 8420 | 1.17 | 3.81 | 0.1 (inactive)
CC[C@H](C)C(=O)O[C@H]1C[C@H](O)C=C2C=C[C@H](C)[C@H](CC[C@@H]3C[C@@H](O)CC(=O)O3)[C@H]21 | 0.872 (inactive) | 2.14 | 9300 | 10700 | 0.0534 (inactive) | -0.0126 | 0.555 (inactive)
O=C(O)CNC(=O)c1cccc(O)c1 | 0.865 (inactive) | 0.603 | 8440 | 9760 | 0.669 (inactive) | 0.0478 | 0.945 (inactive)
Cc1cccc(CN2CCN(c3ncnc4sccc34)CC2=O)c1 | 0.946 (inactive) | 2.04 | 4670 | 4940 | -0.529 (inactive) | -0.501 | 2.43 (inactive)
CCOc1cc(CC(=O)NC(CC(C)C)c2ccccc2N2CCCCC2)ccc1C(=O)O (stereo not given) | 0.993 (inactive) and 0.919 (inactive) | 2 and 0.721 | 8780 and 7660 | 8840 and 8340 | -0.382 (inactive) | 0.561 | 1.65 (inactive)
Cc1nnc(NC(=O)NCC(c2ccccc2)c2ccccc2)s1 | 0.837 (inactive) | 0.947 | 7790 | 9310 | 0.623 (inactive) | 1.94 | 1.01 (inactive)
CCN(CC)C(=O)[C@]1(c2ccccc2)CC1CN (stereo not given in full) | 0.994 (inactive) and 0.915 (inactive) | 2.55 and 0.784 | 10600 and 8120 | 10700 and 8880 | -0.247 (inactive) | -0.165 | 0.315 (inactive)
O=C(O)c1cccc2c(-c3ccccc3)c(-c3ccccc3)[nH]c12 | 0.883 (inactive) | 1.11 | 8700 | 9850 | -0.38 (inactive) | -0.101 | 0.98 (inactive)
CCc1ccccc1-c1cc(C)nc(N)n1 | 0.887 (inactive) | 1.81 | 8420 | 9490 | -0.131 (inactive) | -1.38 | -0.555 (inactive)
Fc1ccc(CC2CCNCC2)cc1 | 0.856 (inactive) | 0.77 | 8200 | 9580 | -0.906 (inactive) | 0.0714 | 0.525 (inactive)
CCC(C)n1ncn(-c2ccc(N3CCN(c4ccc(OCC5CO[C@](Cn6cncn6)(c6ccc(Cl)cc6Cl)O5)cc4)CC3)cc2)c1=O (stereo not given in full) | 0.844 (inactive) and 0.945 (inactive) | 0.375 and 1.03 | 6320 and 8160 | 7490 and 8630 | 0.58 (inactive) and -0.288 (inactive) | -0.239 and 0.0468 | -2.34 (inactive)
CC(C)n1ncc(NC(=O)Cn2ccc(-c3ccc(C(F)(F)F)cc3)n2)n1 | 0.965 (inactive) | 1.03 | 5250 | 5440 | 1.15 (inactive) | -0.0246 | 0.42 (inactive)
COc1ccc(CC(N)=O)cc1 | 0.918 (inactive) | 0.564 | 8020 | 8730 | 0.385 (inactive) | 0.663 | -0.175 (inactive)
O=C(c1cccc2nccnc12)N1CCc2[nH]nc(COc3ccccc3)c2C1 | 0.845 (inactive) | 1.54 | 8640 | 10200 | -0.113 (inactive) | -0.39 | -0.45 (inactive)
O=[N+]([O-])c1ccc(-c2ccn[nH]2)cc1 | 0.922 (inactive) | 0.744 | 8360 | 9070 | -0.915 (inactive) | -0.293 | 0.59 (inactive)
O=C(O)CCc1c(C(=O)O)[nH]c2cc(Cl)cc(Cl)c12 | 0.85 (inactive) | 0.683 | 8390 | 9880 | 0.688 (inactive) | 0.122 | 0.585 (inactive)
Cc1ccc(Cn2nccc2NC(=O)Cn2cc(-c3ccc(F)cc3)cn2)o1 | 0.895 (inactive) | 0.589 | 8330 | 9310 | -0.0022 (inactive) | -0.187 | 1.75 (inactive)
